Pf growth 96h – inhibits malaria parasite growth, 96 h. P. falciparum luciferase reporter growth, 96 h. Potency, µM (top dose mostly 28.7 µM), most hits filed as inhibitors. 320,000 tested, 6.9% active. AID 504834
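Plates of compound plus infected erythrocytes (2% hematocrit, 0.05% parasitemia final) incubate 96 hours, 37 C, 5% CO2. Detection reagent added; reduced luminescence from the parasites' luciferase reporter flags inhibition.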
Pf growth 48h – P. falciparum growth inhibition at 48 hours (one generation); P. falciparum luciferase growth in erythrocytes, 48 h; Potency, µM (titrated, usually from 28.7 µM), most hits filed as inhibitors; 310,000 tested, 5.9% active; AID 504832
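In quantitative HTS format, infected erythrocytes bearing luciferase-reporter parasites were treated for a single generation at 37 C. Luminescence after adding detection reagent served as the growth measure.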
CHX counter – counter-screen hit for Shiga toxin inhibitors, cycloheximide. cell reporter, cycloheximide protein synthesis inhibition counterscreen. max response, %. 300,000 tested, 12% active. AID 2314; in the data active = max response mostly above about 13%, no sharp cut-off; inactive = mostly below about 14%; also: read at 38.3 µM for the half of the compounds with a filed dose
Shiga toxin inh – inhibitors of Shiga toxin in Vero cells; Vero cells, Shiga toxin protein synthesis inhibition reporter; inhibition, % at 38.7 µM; AID 2315; 290,000 tested, 9.2% active; in the data active = inhibition mostly above about 28%, no sharp cut-off; inactive = mostly below about 43%
Hits are given with their value; [ ] = another dose, or the depositor's remark. Rows were chosen to be rich in hits. Some 21% of all compounds tested hit in one or more screens of this group. Unless noted, calls follow the shape of the dose curve; as a rule, active = well fitted inhibition curve with a large enough effect; inconclusive = small, poorly fitted or top-dose-only effect, or another doubt; inactive = no such curve, though single readings can be large or run the other way.

`CCCc1nc2c(=O)n(C)c(=O)nc-2n(C)n1` gave Pf growth 96h inactive, Pf growth 48h 5.2µM, CHX counter inactive and Shiga toxin inh inactive.
`O=C(CSCc1ccc(Cl)cc1Cl)Nc1nccs1` gave Pf growth 96h inconclusive, Pf growth 48h inconclusive, CHX counter inactive and Shiga toxin inh inactive.
O=C(CCS(=O)(=O)c1cccc2nsnc12)NCc1ccccc1Cl was read as Pf growth 96h 9.3µM, Pf growth 48h inactive, CHX counter inactive and Shiga toxin inh inactive.
For CCn1c(NCc2ccccn2)nc2ccccc21 the results were Pf growth 96h inconclusive, Pf growth 48h inconclusive, CHX counter 21 and Shiga toxin inh inactive.
Screening COc1ccc(N2CCN(C(=O)CCCOc3cc(=O)n(C)c4ccccc34)CC2)cc1 returned Pf growth 96h 11.7µM, Pf growth 48h inconclusive, CHX counter inactive and Shiga toxin inh inactive.
`Cc1csc(NC(=O)CCCNC(=O)c2ccc(Cl)cc2)n1` gave Pf growth 96h inactive and Pf growth 48h inconclusive.
CCC1=C(OC(=O)N(CC)CC)N2C(=O)OC(=NCC3CC3)[C@]2(C)[C@H]2C1=CC[C@H]1C(=O)NC(=O)[C@H]12 was read as Pf growth 96h inconclusive, Pf growth 48h inconclusive, CHX counter inactive and Shiga toxin inh inactive.
Screening COc1ccc(C)cc1NC(=O)CNC(=O)c1sc2ccccc2c1Cl returned Pf growth 96h inactive and Pf growth 48h inactive.
`O=C(COc1ncnc2ccccc12)Nc1ccc(S(=O)(=O)N2CCOCC2)cc1` gave Pf growth 96h inactive, Pf growth 48h inactive, CHX counter inactive and Shiga toxin inh inactive.
Screening CC(Sc1nnc(-c2ccco2)n1C)C(=O)Nc1nccs1 (stereo not drawn) returned Pf growth 96h 5.22µM and Pf growth 48h inconclusive.
Cn1c(Cn2cnc3ccccc32)nnc1SCC(=O)CC(=O)Nc1ccccc1 was read as Pf growth 96h inactive, Pf growth 48h inactive, CHX counter inactive and Shiga toxin inh inactive.
For Cc1cc2nccc(-c3ccc(Cl)cc3Cl)n2n1 the results were Pf growth 96h inactive, Pf growth 48h inactive, CHX counter inactive and Shiga toxin inh inactive.
Screening O=C(Nc1cccc2cccnc12)c1ccc(Br)o1 returned Pf growth 48h inactive, CHX counter 26 and Shiga toxin inh inactive.
For O=C(NC(=S)N1CCOCC1)c1cn(-c2ccccc2)nc1-c1ccccc1 the results were Pf growth 96h inactive and Pf growth 48h inconclusive.
Screening CCC(C)C(NC(=O)C(C)NC(=O)CNC(=O)OC(C)(C)C)C(N)=O (stereo not drawn) returned Pf growth 96h inactive, Pf growth 48h inactive, CHX counter inactive and Shiga toxin inh inactive.
Screening CC(Sc1nnc(-c2ccc(Cl)cc2Cl)n1Cc1ccccc1)C(=O)Nc1nccs1 (stereo not drawn) returned Pf growth 96h 9.28µM, Pf growth 48h inconclusive, CHX counter inactive and Shiga toxin inh inactive.
Screening Cc1ccc(S(=O)(=O)N2CCOCC2)cc1NC(=O)c1cc([N+](=O)[O-])ccc1N1CCOCC1 returned Pf growth 96h inactive and Pf growth 48h inactive.
Screening CC1(C)Cc2cccc(OCC(=O)N3CCN(c4ccc(F)cc4)CC3)c2O1 returned Pf growth 96h inconclusive and Pf growth 48h 12µM.
Screening COc1ccc(-n2c(-c3ccc(C)cc3)n[nH]c2=S)cc1 returned Pf growth 96h inactive, Pf growth 48h inactive, CHX counter inactive and Shiga toxin inh inactive.
`C=CCN1C(=O)/C(=C2/Sc3ccc(OC)cc3N2C)SC1=Nc1ccccc1` gave Pf growth 96h inactive[1.15 µM], Pf growth 48h inactive, CHX counter inactive and Shiga toxin inh inactive.
`Cc1cc(C)cc(NC(=S)N2CCC(NC(=O)c3ccco3)CC2)c1` gave Pf growth 96h inactive, Pf growth 48h inactive, CHX counter inactive and Shiga toxin inh inactive.
CCCc1nc2ccccc2c(C(=O)OCC(=O)Nc2ccc(S(=O)(=O)N3CCOCC3)cc2)c1CC was read as Pf growth 48h 14.7µM, CHX counter inactive and Shiga toxin inh inactive.
Screening CC(C)c1ccc(N(C(=O)c2snc(C(N)=O)c2N)C(C(=O)NCC2CCCO2)c2ccc(N(C)C)cc2)cc1 (stereo not drawn) returned Pf growth 96h inactive, Pf growth 48h inconclusive, CHX counter inactive and Shiga toxin inh inactive.
O=C(Nc1ccncc1)c1cn(-c2ccccc2)nc1-c1cccs1 was read as Pf growth 96h 2.94µM, CHX counter 44.2 and Shiga toxin inh inactive.
For Cc1ccccc1CN1CCN(CC2CC2)CC1CCO (stereo not drawn) the results were Pf growth 96h inactive, Pf growth 48h inactive, CHX counter inactive and Shiga toxin inh inactive.
Screening COC(=O)C1=C(c2cccc(C#N)c2)C[C@@H]2CC[C@H]1N2C(=O)NCc1cccc2ccccc12 returned Pf growth 96h inconclusive and Pf growth 48h 8.3µM.
Screening O=C1C(Cc2ccccc2)Nc2ncnc(N3CCN(c4ccccc4)CC3)c2N1Cc1ccccc1 (stereo not drawn) returned Pf growth 96h 2.9µM and Pf growth 48h 2.9µM.
For Cc1nc(Nc2ccccc2C(F)(F)F)sc1C(=O)N(C)C the results were Pf growth 96h inactive, Pf growth 48h inactive, CHX counter 26.1 and Shiga toxin inh 44.8.
`Cc1nc2c(C)cccc2c(SC(=N)N)c1CC=C(Cl)Cl` gave Pf growth 96h inactive, Pf growth 48h inactive, CHX counter inactive and Shiga toxin inh inactive.
Screening O=C(NCCCN1CCCCCC1)c1cc2c(=O)oc3ccccc3c2s1 returned Pf growth 96h inactive, Pf growth 48h 2.94µM, CHX counter inactive and Shiga toxin inh inactive.
`COc1ccc(N2CCN(C(c3ccccc3)c3nnnn3Cc3ccc(F)cc3)CC2)cc1` (stereo not drawn) gave Pf growth 48h 9.28µM, CHX counter inactive and Shiga toxin inh inactive.
For COc1ccc(NC(=O)CCOc2ccc(C)cc2)c(OC)c1 the results were Pf growth 96h inactive, Pf growth 48h inactive and CHX counter inactive.
COCCCC1CCN(C(=O)C2CCC(=O)N(Cc3ccccc3F)C2)CC1 (stereo not drawn) was read as Pf growth 96h inconclusive, Pf growth 48h inactive, CHX counter inactive and Shiga toxin inh inactive.
Screening CC(C)c1ccc(C(=O)NC2=NCCS2)cc1 returned Pf growth 96h inactive, Pf growth 48h inactive, CHX counter 53 and Shiga toxin inh 63.
`COc1ccc(NS(=O)(=O)c2cccc3cccnc23)cc1Cl` gave Pf growth 96h 0.928µM, Pf growth 48h inconclusive, CHX counter inactive and Shiga toxin inh inactive.
Cc1nccc(-c2cc(-c3ccc(Cl)cc3Cl)no2)n1 was read as Pf growth 96h inactive, Pf growth 48h inactive, CHX counter 36 and Shiga toxin inh 97.

Screens from PubChem BioAssay.
